# Measurements: PubChem BioAssay (NCATS)
# Several values for one entry are separate records, joined by “and”; a condition that tells them apart may be missing. Equal entries are not always repeated. Records with an inconclusive call do not appear. The source holds several records for some structures; these can differ, active in one and inactive in another. Activity calls are given as the source filed them. Unless noted, calls come from the whole dose curve; as a rule, active = well fitted curve in either direction with a large enough effect (not every such curve was filed as active); inconclusive = small, poorly fitted or top-dose-only effect, or another doubt; inactive = flat fitted curve, though single readings scatter.
# Assays:
# [1] = AP1 Signaling Pathway (AID 357); conditions: ME-180 AP-1-bla reporter, EGF-induced, beta-lactamase ratio, 5 h;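 note: ME-180 reporter cells stimulated with EGF at its EC50 level; % is set by controls: 0 for no effect and ±100 for the full control effect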
# Method in brief: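 In this screen, ME-180 cells in Opti-MEM with 0.5% dialyzed FBS received EC50 EGF and compound titrations for 5 h. AP-1 reporter beta-lactamase was detected via CCF4 ratio, giving AC50 for positive and negative modulators.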
# [2] = target: Cytochrome P450 1A2 (Homo sapiens) (UniProt P05177); experiment: p450-cyp1a2 (AID 410; calls by dose curve; note: potency is the fitted concentration of half-maximal effect;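 for activity change, negative = inhibition: -100% = full effect of reference inhibitor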); conditions: recombinant CYP1A2, luciferin-ME demethylation, luminescence; series mostly up to 57 µM
# Method in brief: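 20nM CYP1A2 with 100uM Luciferin-ME (at Km) in 100mM KPO4; compound preincubated 10 min, NADPH regeneration added, 60 min at room temperature. Luciferin quantified by luminescence after detection reagent; normalized to 57 uM furafylline.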
# [3] = NFAT Signaling Pathway (AID 444); conditions: Jurkat NFAT-bla M1, carbachol, beta-lactamase ratio, 5 h;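 note: carbachol stimulus at about its EC50 of 1 µM final; % is set by controls: 0 for no effect and ±100 for the full control effect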
# Method in brief: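 Jurkat cells with NFAT-driven β-lactamase reporter and co-expressed M1 receptor, stimulated with carbachol (final 1 uM, ~EC50), compound titration, 5 h at 37 °C. CCF4 loaded 1 h at RT; 460/530 nm ratio gave %activity and AC50.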
# [4] = Stat Signaling Pathway (AID 446); conditions: ME-180 SIE beta-lactamase reporter, IL-6 stimulated, 5 h;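 note: ME-180 cervical cancer cells given 40 pM IL-6 alongside compound; SIE-controlled beta-lactamase reporter measured as 460/530 nm FRET emission ratio; % is set by controls: 0 for no effect and ±100 for the full control effect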
# Method in brief: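 Screening format detects activators and inhibitors alike: ME-180 SIE-bla cells stimulated at 40 pM IL-6 for 5 hrs with compound, then dual-emission beta-lactamase read at 405 nm excitation.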
# [5] = target: Glucocorticoid receptor (Homo sapiens) (UniProt P04150); experiment: GR-GFP Redistribution (AID 450;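 active = compounds whose dose series gives a full or clear partial fitted curve of increased nuclear translocation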; note: potency is the fitted concentration of half-maximal effect); conditions: U2OS GR-GFP nuclear translocation, laser cytometry, 2 h
# [6] = target: Glucocorticoid receptor (Homo sapiens) (UniProt P04150); experiment: GR-EFC Redistribution (AID 451; calls by dose curve; note: potency is the fitted concentration of half-maximal effect); conditions: CHO-K1 GR-EFC translocation, beta-gal luminescence, 2 h
# Method in brief: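 CHO-K1 cells expressing nuclear EA and GR-ED fragments of b-gal; compounds titrated up to 46 uM final, 2 h at 37 C. GR nuclear translocation read as complemented b-gal luminescence after 1 h RT detection.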
# [7] = target: Mitogen-activated protein kinase 10 (Mus musculus) (UniProt Q61831); experiment: JNK3 AlphaScreen Assay (AID 530); conditions: JNK3 lysate, c-Jun phosphorylation; series mostly up to 57.1 µM;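 note: kinase came from lysate of stimulated human HepG2 cells; signal reports phosphorylation of biotinylated GST-cJun 1-79 at Ser73 with 10 µM ATP; % is set by controls: 0 for no effect and ±100 for the full control effect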
# Method in brief: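 Pre-activated (IL-1β/TNFα) JNK3 in HepG2 lysates phosphorylates biotin-GST-cJun(1-79), 10 uM ATP; anti-phospho-cJun(Ser73) AlphaScreen read at room temperature, pH 7.6 Tris buffer. Compounds pre-incubated 15 min as titrations.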
# [8] = target: 3',5'-cyclic-AMP phosphodiesterase 4B (Homo sapiens) (UniProt Q07343); experiment: qHTS Assay for Inhibitors of PDE-IV (AID 607; active = well fitted activation curve with a large enough effect in the main read-out, with a control signal flat, not every such curve was filed as active; note: % of control where 0% means no effect); conditions: HEK293 ACTOne CNG channel cells, membrane potential fluorescence; series mostly up to 22.9 µM
# Method in brief: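 The readout is membrane depolarisation from a cAMP-sensing CNG channel, detected with a potential dye at ex 535/em 590. Cells were HEK293-derived (endogenous PDE-IV) at 1000 cells/well, titrated up to 22.9 uM final.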
# [9] = qHTS Assay for Lipid Storage Modulators (AID 1519; calls by dose curve); conditions: Drosophila S3 cells, BODIPY lipid droplet/cell ratio, laser cytometry, cells loaded with oleic acid; for activity change, negative = inhibition: at 25.7 µM (top of the series)
# Method in brief: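 Cells seeded at 5,000 per well were treated with compounds over a concentration series and loaded with oleic acid (400 uM, as added). Lipid droplet fluorescence (488 nm excitation, 500-530 nm channel) was read by laser-scanning cytometry and normalized to 20 uM Triacsin C.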
# [10] = target: Ubiquitin carboxyl-terminal hydrolase 1 (Homo sapiens) (UniProt O94782); experiment: Inhibitors of USP1/UAF1: Pilot qHTS (AID 504865; active = well fitted curve in the direction sought with a large enough effect; an effect the other way counts as inactive or inconclusive;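 note: rhodamine fluorescence freed from ubiquitin-rhodamine substrate followed over time; top concentration of the series differs between compounds; % is set by controls: 0 for no effect and ±100 for the full control effect; nearly all actives have a fitted effect of over 35% in size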); conditions: purified USP1/UAF1, Ub-rhodamine cleavage fluorescence; series mostly up to 54.9 µM
# Method in brief: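 USP1/UAF1 complex (1nM) preincubated with compound 15 min at room temperature, then Ub-Rho substrate (150nM final) added. Fluorescence read kinetically at 480/540 nm, 6 reads every 60 seconds. Buffer: 50mM HEPES pH 7.8, 0.5mM EDTA, 0.1 mg/ml BSA, 1mM TCEP, 0.01% Tween-20.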
# [11] = target: ATP-dependent 6-phosphofructokinase (Trypanosoma brucei brucei) (UniProt O15648); experiment: qHTS Assay to Find Inhibitors of T. brucei phosphofructokinase: hit validation (AID 492961; active = well fitted curve in the direction sought with a large enough effect; an effect the other way counts as inactive or inconclusive); conditions: T. brucei PFK, ADP-Glo luminescence; series mostly up to 24.3 µM
# Method in brief: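 Inhibition of parasite PFK is measured as reduced ADP formation, quantified via luciferase after ATP depletion. Assay used 0.1 mM ATP, 0.5 mM F6P, 1.25 nM enzyme, 45 min incubation.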
# [12] = qHTS profiling for inhibitors of Plasmodium falciparum proliferation (AID 504749; active = well fitted curve in the direction sought with a large enough effect; an effect the other way counts as inactive or inconclusive;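 note: 0% = DMSO vehicle and full inhibition = artemisinin control; nearly all actives have a fitted effect of over 60% in size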); conditions: P. falciparum in erythrocytes, SYBR Green DNA, 72 h, at 28.7 µM (top of the series)
# Method in brief: (§1)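 P. falciparum-infected erythrocytes (0.3% parasitemia, 2.5% hematocrit) incubated with compound 72 h at 37 C, 5% CO2. Parasite DNA detected by SYBR Green after lysis, overnight at room temperature; normalised to 0.29 uM artemisinin and DMSO.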
# AS120 = experiment: as above; conditions: P. falciparum in erythrocytes, SYBR Green DNA, 72 h; series mostly up to 28.7 µM
# Method in brief: as §1
# CP238 = experiment: as above; conditions: P. falciparum in erythrocytes, SYBR Green DNA, 72 h; series mostly up to 12.8 µM
# Method in brief: as §1
# CP250 = experiment: as above; conditions: P. falciparum in erythrocytes, SYBR Green DNA, 72 h; series mostly up to 12.8 µM
# Method in brief: as §1
# CP262 = experiment: as above; conditions: P. falciparum in erythrocytes, SYBR Green DNA, 72 h; series mostly up to 12.8 µM
# Method in brief: as §1
# CP265 = experiment: as above; conditions: P. falciparum in erythrocytes, SYBR Green DNA, 72 h; series mostly up to 12.8 µM
# Method in brief: as §1
# FAB9 = experiment: as above; conditions: P. falciparum in erythrocytes, SYBR Green DNA, 72 h; series mostly up to 12.8 µM
# Method in brief: as §1
# JCK = experiment: as above; conditions: P. falciparum in erythrocytes, SYBR Green DNA, 72 h; series mostly up to 12.8 µM
# Method in brief: as §1
# PC49 = experiment: as above; conditions: P. falciparum in erythrocytes, SYBR Green DNA, 72 h; series mostly up to 12.8 µM
# Method in brief: as §1
# [13] = measured here: cell count channel max response
# [14] = measured here: lipid channel max response
# Chain of Glucocorticoid receptor (Homo sapiens) (P04150 whole entry, looked up, the tested form may be a part): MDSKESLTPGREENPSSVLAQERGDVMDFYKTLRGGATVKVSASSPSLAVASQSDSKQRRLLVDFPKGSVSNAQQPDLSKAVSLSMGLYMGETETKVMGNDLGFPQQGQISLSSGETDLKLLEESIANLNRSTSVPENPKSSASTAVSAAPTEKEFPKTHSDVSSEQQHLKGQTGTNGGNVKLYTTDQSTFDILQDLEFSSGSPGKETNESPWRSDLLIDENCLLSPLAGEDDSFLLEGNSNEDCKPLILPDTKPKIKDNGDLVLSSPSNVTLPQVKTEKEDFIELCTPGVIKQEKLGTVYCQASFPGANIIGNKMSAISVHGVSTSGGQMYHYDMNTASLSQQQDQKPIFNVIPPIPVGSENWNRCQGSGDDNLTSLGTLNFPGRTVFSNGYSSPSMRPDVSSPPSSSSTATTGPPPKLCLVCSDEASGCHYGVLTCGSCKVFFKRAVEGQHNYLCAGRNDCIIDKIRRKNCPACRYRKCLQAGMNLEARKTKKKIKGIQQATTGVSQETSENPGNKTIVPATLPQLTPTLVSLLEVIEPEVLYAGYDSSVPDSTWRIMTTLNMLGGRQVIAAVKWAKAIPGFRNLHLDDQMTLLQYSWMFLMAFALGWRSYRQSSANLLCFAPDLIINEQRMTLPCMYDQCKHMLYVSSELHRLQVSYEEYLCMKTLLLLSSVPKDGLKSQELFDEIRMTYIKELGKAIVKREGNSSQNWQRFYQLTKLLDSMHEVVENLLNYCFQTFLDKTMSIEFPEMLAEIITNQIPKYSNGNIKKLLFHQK
# Chain of Cytochrome P450 1A2 (Homo sapiens) (P05177 whole entry, looked up): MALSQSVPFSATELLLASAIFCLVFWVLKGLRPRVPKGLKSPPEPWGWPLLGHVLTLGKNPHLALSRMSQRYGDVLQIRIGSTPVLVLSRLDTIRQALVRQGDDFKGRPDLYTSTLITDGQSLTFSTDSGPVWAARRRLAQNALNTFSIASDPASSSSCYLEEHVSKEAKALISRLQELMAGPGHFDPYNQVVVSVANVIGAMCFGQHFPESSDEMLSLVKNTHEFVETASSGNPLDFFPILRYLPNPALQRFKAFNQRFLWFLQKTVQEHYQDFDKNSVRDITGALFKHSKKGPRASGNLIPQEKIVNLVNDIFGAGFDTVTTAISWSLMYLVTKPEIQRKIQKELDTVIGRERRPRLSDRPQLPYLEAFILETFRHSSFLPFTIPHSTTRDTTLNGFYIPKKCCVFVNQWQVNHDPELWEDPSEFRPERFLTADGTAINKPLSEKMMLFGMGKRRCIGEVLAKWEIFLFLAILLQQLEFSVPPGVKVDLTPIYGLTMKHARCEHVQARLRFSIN
# Chain of Ubiquitin carboxyl-terminal hydrolase 1 (Homo sapiens) (O94782 whole entry, looked up): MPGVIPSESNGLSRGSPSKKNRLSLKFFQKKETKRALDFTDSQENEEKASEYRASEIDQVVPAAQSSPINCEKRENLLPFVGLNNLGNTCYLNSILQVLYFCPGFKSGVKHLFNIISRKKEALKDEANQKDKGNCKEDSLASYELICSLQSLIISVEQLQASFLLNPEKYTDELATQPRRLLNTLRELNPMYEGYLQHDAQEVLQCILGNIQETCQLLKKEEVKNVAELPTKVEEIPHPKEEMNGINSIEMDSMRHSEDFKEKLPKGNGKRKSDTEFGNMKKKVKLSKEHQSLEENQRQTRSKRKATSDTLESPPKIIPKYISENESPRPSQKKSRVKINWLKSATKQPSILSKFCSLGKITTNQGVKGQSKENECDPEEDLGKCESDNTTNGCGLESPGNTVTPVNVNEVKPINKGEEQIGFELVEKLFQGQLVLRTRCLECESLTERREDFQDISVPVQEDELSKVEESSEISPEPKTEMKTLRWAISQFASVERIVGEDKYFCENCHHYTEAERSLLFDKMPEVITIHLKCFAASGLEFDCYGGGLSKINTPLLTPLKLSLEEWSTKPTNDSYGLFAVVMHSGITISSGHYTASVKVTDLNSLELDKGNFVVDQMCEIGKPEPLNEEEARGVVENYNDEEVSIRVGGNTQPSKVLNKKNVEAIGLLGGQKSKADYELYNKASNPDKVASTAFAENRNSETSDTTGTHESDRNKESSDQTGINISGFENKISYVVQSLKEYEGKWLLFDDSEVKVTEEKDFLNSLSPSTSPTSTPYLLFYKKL
# Chain of 3',5'-cyclic-AMP phosphodiesterase 4B (Homo sapiens) (Q07343 whole entry, looked up): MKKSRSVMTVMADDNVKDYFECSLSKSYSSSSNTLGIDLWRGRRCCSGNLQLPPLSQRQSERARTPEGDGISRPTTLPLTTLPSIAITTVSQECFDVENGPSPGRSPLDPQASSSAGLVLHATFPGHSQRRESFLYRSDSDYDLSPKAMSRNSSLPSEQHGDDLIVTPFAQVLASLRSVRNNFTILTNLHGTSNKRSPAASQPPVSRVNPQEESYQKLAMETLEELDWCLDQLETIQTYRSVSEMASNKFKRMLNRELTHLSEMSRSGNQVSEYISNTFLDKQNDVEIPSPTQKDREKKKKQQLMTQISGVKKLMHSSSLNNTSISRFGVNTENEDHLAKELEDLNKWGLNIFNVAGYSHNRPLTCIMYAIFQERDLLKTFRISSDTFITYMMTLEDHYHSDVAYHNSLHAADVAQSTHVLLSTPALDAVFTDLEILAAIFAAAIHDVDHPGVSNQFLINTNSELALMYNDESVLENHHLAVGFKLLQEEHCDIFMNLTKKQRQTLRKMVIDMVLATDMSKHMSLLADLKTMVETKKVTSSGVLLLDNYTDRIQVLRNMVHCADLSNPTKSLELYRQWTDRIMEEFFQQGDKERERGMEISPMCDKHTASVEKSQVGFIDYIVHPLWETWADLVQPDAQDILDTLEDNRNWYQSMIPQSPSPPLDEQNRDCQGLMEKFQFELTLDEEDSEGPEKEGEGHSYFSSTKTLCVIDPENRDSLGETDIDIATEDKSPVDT
# Chain of ATP-dependent 6-phosphofructokinase (Trypanosoma brucei brucei) (O15648 whole entry, looked up): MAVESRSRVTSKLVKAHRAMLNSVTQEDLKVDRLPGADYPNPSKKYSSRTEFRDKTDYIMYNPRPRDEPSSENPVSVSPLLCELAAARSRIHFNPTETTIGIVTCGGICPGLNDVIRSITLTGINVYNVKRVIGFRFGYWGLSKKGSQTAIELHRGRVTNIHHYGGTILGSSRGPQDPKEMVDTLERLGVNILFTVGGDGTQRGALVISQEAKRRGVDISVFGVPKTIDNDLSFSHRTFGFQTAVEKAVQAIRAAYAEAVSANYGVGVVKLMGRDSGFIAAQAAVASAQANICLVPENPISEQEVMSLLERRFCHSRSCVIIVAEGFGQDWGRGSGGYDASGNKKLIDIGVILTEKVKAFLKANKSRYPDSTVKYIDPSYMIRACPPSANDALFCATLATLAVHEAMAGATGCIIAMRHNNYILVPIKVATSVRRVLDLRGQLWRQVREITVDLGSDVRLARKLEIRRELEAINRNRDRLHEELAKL
smiles,measurement,setting,value
c1ccc([C@@H]2CN3CCSC3=N2)cc1,"activity change, negative = inhibition",[1]; at 17.2 µM (top of the series),0.374% (inactive)
same,"activity change, negative = inhibition",[1]; at 38 µM (top of the series),8.49% (inactive) and 7.24% (inactive)
same,Potency,[2],31.6 µM (active) and inactive and 10 µM (active)
same,"activity change, negative = inhibition",[3]; at 17.2 µM (top of the series),-19.6% (inactive)
same,"activity change, negative = inhibition",[3]; at 38 µM (top of the series),-1.25% (inactive) and -14% (inactive)
same,"activity, negative = inhibition",[4]; at 17.2 µM (top of the series),-3.45% (inactive)
same,"activity, negative = inhibition",[4]; at 38 µM (top of the series),11.8% (inactive)
same,Potency,[5],> 46 µM (inactive) and > 20.6 µM (inactive)
same,Potency,[6],> 46 µM (inactive) and > 20.6 µM (inactive)
same,Potency,[7],inactive
same,Potency,[8],inactive
same,"activity change, negative = inhibition",[9],-1.37% (inactive)
same,max response,[9]; [13],3.69%
same,max response,[9]; [14],-1.44%
same,Potency,[10],inactive
C[C@@H](C[N+](C)(C)C)OC(N)=O,"activity change, negative = inhibition",[1]; at 17.2 µM (top of the series),2.54% (inactive)
same,"activity change, negative = inhibition",[1]; at 38 µM (top of the series),13.3% (inactive)
same,Potency,[2],inactive
same,"activity change, negative = inhibition",[3]; at 17.2 µM (top of the series),9.21% (inactive)
same,"activity change, negative = inhibition",[3]; at 38 µM (top of the series),17.1% (inactive)
same,"activity, negative = inhibition",[4]; at 7.69 µM (top of the series) unless noted,-3.42% [at 17.2 µM] (inactive)
same,Potency,[5],> 46 µM (inactive) and > 20.6 µM (inactive)
same,Potency,[6],> 46 µM (inactive) and > 20.6 µM (inactive)
same,Potency,[7],inactive
same,Potency,[8],inactive
same,"activity change, negative = inhibition",[9],-1.39% (inactive)
same,max response,[9]; [13],-0.356%
same,max response,[9]; [14],-3.27%
same,Potency,[10],inactive
CCCN[C@@H](C)C(=O)Nc1ccccc1C,"activity change, negative = inhibition",[1]; at 17.2 µM (top of the series),-5.22% (inactive)
same,"activity change, negative = inhibition",[1]; at 38 µM (top of the series),7.83% (inactive)
same,Potency,[2],inactive
same,"activity change, negative = inhibition",[3]; at 17.2 µM (top of the series),-7.99% (inactive)
same,"activity change, negative = inhibition",[3]; at 38 µM (top of the series),0.91% (inactive)
same,"activity, negative = inhibition",[4]; at 17.2 µM (top of the series),-2.53% (inactive)
same,"activity, negative = inhibition",[4]; at 38 µM (top of the series),-11.1% (inactive)
same,Potency,[5],> 46 µM (inactive) and > 20.6 µM (inactive)
same,Potency,[6],> 46 µM (inactive) and > 20.6 µM (inactive)
same,Potency,[7],inactive
same,Potency,[8],inactive
same,"activity change, negative = inhibition",[9],-0.0308% (inactive)
same,max response,[9]; [13],11.7%
same,max response,[9]; [14],11.2%
same,outcome,[11],inactive
same,Potency,[10],inactive
same,"activity, negative = inhibition",[12]; parasite line A,7.59% (inactive)
same,"activity, negative = inhibition",[12]; parasite line B,9.71% (inactive)
same,Potency,AS120,inactive
same,Potency,CP238,inactive
same,Potency,CP250,inactive
same,Potency,CP262,inactive
same,Potency,CP265,inactive
same,Potency,FAB9,inactive
same,Potency,JCK,inactive
same,Potency,PC49,inactive
CCn1cc(C(=O)O)c(=O)c2cc(F)c(N3CCN[C@@H](C)C3)c(F)c21,"activity change, negative = inhibition",[1]; at 17.2 µM (top of the series),-0.628% (inactive)
same,"activity change, negative = inhibition",[1]; at 38 µM (top of the series),12.1% (inactive)
same,Potency,[2],inactive
same,"activity change, negative = inhibition",[3]; at 17.2 µM (top of the series),-8.67% (inactive)
same,"activity change, negative = inhibition",[3]; at 38 µM (top of the series),-2.78% (inactive)
same,"activity, negative = inhibition",[4]; at 17.2 µM (top of the series),9.73% (inactive)
same,"activity, negative = inhibition",[4]; at 38 µM (top of the series),26.7% (inactive)
same,Potency,[5],> 46 µM (inactive) and > 20.6 µM (inactive)
same,Potency,[6],> 46 µM (inactive) and > 20.6 µM (inactive)
same,Potency,[7],inactive
same,Potency,[8],inactive
same,"activity change, negative = inhibition",[9],-0.691% (inactive)
same,max response,[9]; [13],-2.23%
same,max response,[9]; [14],-3.89%
same,outcome,[11],inactive
same,Potency,[10],inactive
same,"activity, negative = inhibition",[12]; parasite line A,5.09% (inactive)
same,"activity, negative = inhibition",[12]; parasite line B,0.537% (inactive)
same,Potency,AS120,inactive
same,Potency,CP238,inactive
same,Potency,CP250,inactive
same,Potency,CP262,inactive
same,Potency,CP265,inactive
same,Potency,FAB9,inactive
same,Potency,PC49,inactive
